# Measured values published in article PMC11062922 (Nature Chemical Biology, 2023).
# Like-named read-outs stand apart in the source and are kept apart here.
# Assays:
# Design in all cases: species or system human, MV4-11 + K-562 + COLO205 + SK-N-BE2 + OVCAR-8
# [1] = tested on: CSNK1D; details: read-out: apparent Kd; compound concentrations:100 nM and 1000 nM (sheet 'Samples'); n = 1
# [2] = tested on: NLK; details: read-out: apparent Kd, n = 1
# [3] = tested on: CSNK1A1; details: read-out: apparent Kd; compound concentrations:100 nM and 1000 nM (sheet 'Samples'); n = 1
# [4] = tested on: EPHA2; details: read-out: apparent Kd, n = 1
# [5] = tested on: EPHA4; details: read-out: apparent Kd, n = 1
# [6] = tested on: EPHB2; details: read-out: apparent Kd, n = 1
# [7] = tested on: EPHB4; details: read-out: apparent Kd, n = 1
# [8] = tested on: MAP4K5; details: read-out: apparent Kd, n = 1
# [9] = tested on: MAPKAPK2; details: read-out: apparent Kd, n = 1
# [10] = tested on: PDGFRB; details: read-out: apparent Kd, n = 1
# [11] = tested on: TGFBR2; details: read-out: apparent Kd, n = 1
# [12] = tested on: BUB1; details: read-out: apparent Kd, compound concentrations: 100 nM and 1000 nM (sheet 'Samples'), n = 1
# [13] = tested on: PRKD3; details: read-out: apparent Kd, compound concentrations: 100 nM and 1000 nM (sheet 'Samples'), n = 1
# [14] = tested on: PIK3CD; details: read-out: apparent Kd, compound concentrations: 100 nM and 1000 nM (sheet 'Samples'), n = 1
# [15] = compound concentrations:100 nM and 1000 nM (sheet 'Samples')
structure (smiles),measurement,setting,value
Nc1nc(-c2cccnc2)c(-c2ccnc3ccccc23)s1 [GW684083X],potency estimated from few doses,[1],2.19 µM
Cc1nn(C)c2cc(N(C)c3ccnc(Nc4cccc(S(N)(=O)=O)c4)n3)ccc12.Cl [GW770220A],potency estimated from few doses,"[2]; compound concentrations: 100 nM and 1000 nM (sheet 'Samples'), CATDS: 0.27942165636777999",1.03 µM
Cc1cccc(-c2cc(-c3c[nH]nc3-c3ccccn3)ccn2)c1 [GW679395X],potency estimated from few doses,[3],1.81 µM
CCN(CC)CCOc1ccc(Nc2ncc3cc(-c4c(Cl)cccc4Cl)c(=O)n(C)c3n2)cc1 [SB-601273],potency estimated from few doses,[4]; [15],0.0303 µM
same,potency estimated from few doses,[5]; [15],0.162 µM
same,potency estimated from few doses,[6]; [15],0.108 µM
same,potency estimated from few doses,[7]; [15],0.0302 µM
same,potency estimated from few doses,[8]; [15],2.36 µM
same,potency estimated from few doses,[9]; [15],0.32 µM
same,potency estimated from few doses,[2]; [15],1.31 µM
same,potency estimated from few doses,[10]; [15],0.576 µM
same,potency estimated from few doses,[11]; [15],1.26 µM
CC(C)c1nc(-c2cccc(NS(=O)(=O)c3ccccc3)c2)c(-c2ccnc(Nc3ccc4c(c3)CN(C)CC4)n2)s1 [GSK1649598A],potency estimated from few doses,[12]; CATDS: 1.7014993428197001E-2,0.579 µM
same,potency estimated from few doses,"[8]; compound concentrations: 100 nM and 1000 nM (sheet 'Samples'), CATDS: 1.3446008257637299E-2",1.32 µM
same,potency estimated from few doses,[13]; CATDS: 3.0357950556932599E-2,0.152 µM
CS(=O)(=O)CCNCc1ccc(-c2ccc3ncnc(Nc4ccc(OCc5cccc(F)c5)c(C(F)(F)F)c4)c3c2)o1 [GW576484X],potency estimated from few doses,"[9]; compound concentrations: 100 nM and 1000 nM (sheet 'Samples'), CATDS: 5.1625153721040297E-2",1.83 µM
same,potency estimated from few doses,"[2]; compound concentrations: 100 nM and 1000 nM (sheet 'Samples'), CATDS: 4.7895996711747497E-2",2.18 µM
O=C1N=C(NCc2cccs2)SC1Cc1ccc2ncccc2c1 (stereo not drawn) [RO4629078-000],potency estimated from few doses,[12]; CATDS: 7.2203356914043596E-3,1.93 µM
same,potency estimated from few doses,"[4]; compound concentrations: 100 nM and 1000 nM (sheet 'Samples'), CATDS: 1.36009605508639E-2",0.342 µM
same,potency estimated from few doses,"[5]; compound concentrations: 100 nM and 1000 nM (sheet 'Samples'), CATDS: 1.66325304555619E-2",0.238 µM
same,potency estimated from few doses,"[6]; compound concentrations: 100 nM and 1000 nM (sheet 'Samples'), CATDS: 1.9892167159836899E-2",0.178 µM
same,potency estimated from few doses,"[7]; compound concentrations: 100 nM and 1000 nM (sheet 'Samples'), CATDS: 2.1087498416613601E-2",0.162 µM
same,potency estimated from few doses,[13]; CATDS: 7.3913708056946199E-3,1.75 µM
CN1C(=O)c2ccccc2N(C)c2nc(Nc3cnn(C4CCNCC4)c3)ncc21 [XMD-17-51],potency estimated from few doses,[14]; CATDS: 3.4664155585902003E-2,0.111 µM
same,potency estimated from few doses,[13]; CATDS: 1.40532268775709E-2,1.65 µM
same,potency estimated from few doses,"[11]; compound concentrations: 100 nM and 1000 nM (sheet 'Samples'), CATDS: 1.41245865647958E-2",1.61 µM
COc1ccc(-n2cnc3c(N)ncnc32)cc1 [SKF-97236],potency estimated from few doses,"[10]; compound concentrations: 100 nM and 1000 nM (sheet 'Samples'), CATDS: 0.12494680251160301",1.97 µM
same,potency estimated from few doses,[14]; CATDS: 0.374681686981787,0.222 µM
Cc1ccc(O)cc1Nc1ccnc2cc(-c3ccccn3)ccc12.Cl [GW440139A],potency estimated from few doses,"[4]; compound concentrations: 100 nM and 1000 nM (sheet 'Samples'), CATDS: 2.9853649287190101E-2",0.529 µM
same,potency estimated from few doses,"[5]; compound concentrations: 100 nM and 1000 nM (sheet 'Samples'), CATDS: 5.0335970342337201E-2",0.0816 µM
same,potency estimated from few doses,"[6]; compound concentrations: 100 nM and 1000 nM (sheet 'Samples'), CATDS: 6.0515406545195598E-2",0.052 µM
same,potency estimated from few doses,"[7]; compound concentrations: 100 nM and 1000 nM (sheet 'Samples'), CATDS: 9.4734389919906598E-2",0.0209 µM
same,potency estimated from few doses,"[9]; compound concentrations: 100 nM and 1000 nM (sheet 'Samples'), CATDS: 2.53755109568197E-2",1.57 µM
same,potency estimated from few doses,"[11]; compound concentrations: 100 nM and 1000 nM (sheet 'Samples'), CATDS: 0.155660799519896",0.00912 µM
Cc1cccc(Nc2nc(NCCN)ncc2C(N)=O)c1 [GSK1292139B],potency estimated from few doses,[13]; CATDS: 6.9928558616796505E-2,1.54 µM
Cl.Oc1cccc(Nc2ccnc3cc(-c4ccncc4)ccc23)c1 [GW494601A],potency estimated from few doses,"[4]; compound concentrations: 100 nM and 1000 nM (sheet 'Samples'), CATDS: 2.3824924917130601E-2",0.6 µM
same,potency estimated from few doses,"[5]; compound concentrations: 100 nM and 1000 nM (sheet 'Samples'), CATDS: 3.3294473343985699E-2",0.165 µM
same,potency estimated from few doses,"[6]; compound concentrations: 100 nM and 1000 nM (sheet 'Samples'), CATDS: 2.64855925277621E-2",0.385 µM
same,potency estimated from few doses,"[7]; compound concentrations: 100 nM and 1000 nM (sheet 'Samples'), CATDS: 3.7673587952975797E-2",0.11 µM
same,potency estimated from few doses,"[2]; compound concentrations: 100 nM and 1000 nM (sheet 'Samples'), CATDS: 1.9274779311166401E-2",1.83 µM
same,potency estimated from few doses,"[10]; compound concentrations: 100 nM and 1000 nM (sheet 'Samples'), CATDS: 1.9069305404636899E-2",1.97 µM
same,potency estimated from few doses,"[11]; compound concentrations: 100 nM and 1000 nM (sheet 'Samples'), CATDS: 0.14921911016535599",0.00506 µM
COc1cc(Nc2ccnc3cc(-c4ccncc4)ccc23)cc(OC)c1OC.Cl [GW494610A],potency estimated from few doses,"[4]; compound concentrations: 100 nM and 1000 nM (sheet 'Samples'), CATDS: 2.8855283068255098E-2",0.577 µM
same,potency estimated from few doses,"[8]; compound concentrations: 100 nM and 1000 nM (sheet 'Samples'), CATDS: 2.1260288667502202E-2",2.03 µM
same,potency estimated from few doses,"[9]; compound concentrations: 100 nM and 1000 nM (sheet 'Samples'), CATDS: 2.2209833673663099E-2",1.62 µM
same,potency estimated from few doses,"[2]; compound concentrations: 100 nM and 1000 nM (sheet 'Samples'), CATDS: 5.2882757998729699E-2",0.11 µM
same,potency estimated from few doses,"[10]; compound concentrations: 100 nM and 1000 nM (sheet 'Samples'), CATDS: 4.8396986719482699E-2",0.136 µM
NC1=NC(=O)/C(=C/c2ccc3ncccc3c2)S1 [RO4569139-000],potency estimated from few doses,[13]; CATDS: 6.7072777002688294E-2,1.93 µM
